Measurements as given in PubChem BioAssay AID2284183 (EPA ToxCast).
The source made the active and inactive calls. How the source made its calls: active means hit-call score of the fitted dose curve at least 0.9, where 1 is the maximum; inactive means score below 0.9.

Target: human Tachykinin Receptor NK2 Agonism, TACR2 (gene 6865) (UniProt P21452)
Experiment: ERF_TW_GPCR_hTACR2: Eurofins (ERF) G Protein-Coupled Receptor (GPCR) Radioligand Binding LeadHunter Assay for human Tachykinin Receptor NK2 Agonism
Method: ERF_TW_GPCR_hTACR2 is a biochemical, single-readout assay that uses extracted gene-proteins in a cell-free assay. Measurements were taken 1.5 hour after chemical dosing in a 96-well plate. See NK2 Human Tachykinin GPCR Binding (Antagonist Radioligand) Assay, Panlabs.ERF_TW_GPCR_hTACR2 is an assay component calculated from the ERF_TW_GPCR_hTACR2 assay. It is designed to measure radioligand binding using a type of binding reporter as detected by scintillation counting with radiometry technology.Data from the assay component ERF_TW_GPCR_hTACR2 was analyzed at the assay endpoint, ERF_TW_GPCR_hTACR2, in the positive analysis fitting direction relative to DMSO as the negative control and baseline of activity. Using a type of binding reporter, loss-of-signal activity can be used to understand changes in radioligand binding as they relate to gene TACR2. To generalize the intended target to other relatable targets, this assay endpoint is annotated to the gpcr intended target family, where the subfamily is tachykinin.
Human recombinant neurokinin NK2 receptor expressed in CHO-hNK2 cells are used to prepare membranes in modified HEPES buffer pH 7.4. A 5 ug aliquot of membrane is incubated with 0.02 nM [125I]-Neurokinin A for 120 minutes at 25C. […] Membranes are filtered and washed, the filters are then counted to determine [125I]-Neurokinin A specifically bound. […]

Chain of human Tachykinin Receptor NK2 Agonism, TACR2 (gene 6865) (P21452 whole entry, looked up): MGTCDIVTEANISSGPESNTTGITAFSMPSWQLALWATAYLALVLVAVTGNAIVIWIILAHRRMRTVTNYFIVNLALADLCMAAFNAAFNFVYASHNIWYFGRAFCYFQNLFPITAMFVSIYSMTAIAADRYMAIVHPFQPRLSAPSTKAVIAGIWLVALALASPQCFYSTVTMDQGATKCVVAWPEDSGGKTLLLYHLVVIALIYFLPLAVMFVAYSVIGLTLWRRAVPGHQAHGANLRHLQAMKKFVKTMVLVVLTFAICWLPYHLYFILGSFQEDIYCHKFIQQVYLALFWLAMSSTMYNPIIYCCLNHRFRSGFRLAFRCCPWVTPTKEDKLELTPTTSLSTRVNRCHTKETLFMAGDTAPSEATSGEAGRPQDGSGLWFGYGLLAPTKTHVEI

| SMILES | AC50 |
| --- | --- |
| O=C(/C=C/c1ccc(O)cc1)CC(=O)/C=C/c1ccc(O)cc1 | 1080 nM (active) |
